# The panel holds about 83,000 compounds, 20% with a hit somewhere; the sample as a whole holds those more often.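 Values shown are percent growth following 48 h exposure of cells in 96-well plates to a single concentration of compound; below 10 was considered active.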 Values without a mark were called inactive. Calls of active or inactive are those of the source.
# Legend:
# Assay in all cases: NCI-60 one-dose screen, 48 h (100 = growth as untreated, 0 = no growth, -100 = all killed)
# Details in all cases: 10 µM unless noted
# [1] = test system: HCT-15 colon
# [2] = test system: HT29 colon
# [3] = test system: SNB-75 CNS
# [4] = test system: SNB-19 CNS
# [5] = test system: U251 CNS
# [6] = test system: PC-3 prostate
# [7] = test system: SK-MEL-5 melanoma
# [8] = test system: UACC-62 melanoma
# [9] = test system: LOX IMVI melanoma
# [10] = test system: SK-MEL-28 melanoma
Structure (SMILES),growth [1],growth [2],growth [3],growth [4],growth [5],growth [6],growth [7] [%],growth [8],growth [9],growth [10] [%]
CCOC(=O)c1n[nH]n2c1nc(=O)c1cnn(C)c12,105%,107%,103%,102%,100%,97.7%,105,106%,103%,113
COc1ccc2[nH]cc(-c3nc(-c4cn(C)c5ccncc45)cs3)c2c1,-47.7% (active),-33.6% (active),110%,14.6%,-71.5% (active),48.5%,50.2,101%,-88.3% (active),91.4
CN(C)c1ccc(/C=C2/C=C(c3ccccc3)OC2=O)cc1,91.7%,94.7%,102%,107%,108%,96.9%,87,92.6%,98.8%,105
CC/C(Cc1ccccc1)=C(\c1ccc(OCCN2CCCCCC2)cc1)c1ccc(OC(=O)NCc2ccccc2)cc1,9.25% (active),5.23% (active),66.4%,72.5%,49.6%,54.8%,72.5,75.3%,4.35% (active),87.2
COc1ccc(C2CC(c3ccc4c(c3)OCO4)=Nc3c(N)ncnc3N2)cc1 (stereo not given),94.3%,106%,86.6%,88.8%,101%,98.6%,87.8,90.3%,101%,112
CCCCCn1sc(=O)n(Cc2ccc(CNC(=O)OCc3ccc4c(Cl)cc(Cl)c(O)c4n3)cc2)c1=O,17.1%,110%,82.1%,48.6%,39.7%,61.1%,48.7,40.4%,51.8%,56
CCCCCCCCn1ccc2cc(NC(=O)Cn3cc(CN4CCOCC4)nn3)ccc21,92.4%,108%,100%,92.9%,88.5%,75.2%,86.7,86.8%,102%,99.8
C#CC#CC#CC#CC#CC#CC#CC#CCC1OCC(COC(=O)O[C@@H](C(=O)O[C@H]2C[C@@]3(O)[C@@H](OC(=O)c4ccccc4)[C@@H]4[C@]5(OC(C)=O)CO[C@@H]5C[C@H](O)[C@@]4(C)C(=O)[C@H](OC(C)=O)C(=C2C)C3(C)C)[C@@H](NC(=O)c2ccccc2)c2ccccc2)O1 (stereo not given in full),66.8%,5.02% (active),-25.2% (active),18.9%,17.9%,19.4%,23.4,22.3%,26.9%,59.2
COc1ccc2nc(Cl)c(/C=C/C(=O)c3ccc(NC(=O)CSc4nnc(-c5ccc(Cl)c(Cl)c5)n4-c4ccccc4)cc3)cc2c1,105%,90.1%,84.1%,91.3%,87.4%,72.5%,94.5,86.2%,97.6%,107
CN1CCCc2cc(/C=C3/SC(=S)N(CCc4ccc(O)cc4)C3=O)ccc21,56.7%,86.3%,74.1%,92.9%,94.4%,67.5%,92,71.9%,77.3%,88.5
O=c1oc2c(cnc3ccccc32)cc1-c1cccs1,112%,111%,92%,101%,99.4%,97.3%,101,101%,106%,115
Cc1nc2sc(C(=O)Nc3ccccc3)c(N)c2cc1C(=O)/C=C/c1ccccc1,-32.1% (active),-63.9% (active),-14% (active),-40.8% (active),-71.7% (active),6.68% (active),11.7,0.799% (active),-80% (active),30.9
Cc1ccc2[nH]c(=O)c3c(c2c1)OC(N)=C(C#N)C31C(=O)c2cccc3cccc1c23 (stereo not given),105%,95.6%,84.4%,97.1%,95.2%,89.3%,94.3,88.9%,93.5%,98.7

# Source: PubChem BioAssay (NCI)
